From PubChem
ALOX12 inh = ALOX12 (human) lipoxygenase inhibition; P18054; purified 12hLO, xylenol orange hydroperoxide absorbance; Potency, µM (series often up to 108 µM), for inactives: at the highest dose activity change, negative = inhibition, usual class: inhibitors; hit rate 1.1% among 580,000; note: potency is the fitted concentration of half-maximal effect; % is set by controls: 0 for no effect and ±100 for the full control effect
Target sequence (P18054 whole entry, looked up): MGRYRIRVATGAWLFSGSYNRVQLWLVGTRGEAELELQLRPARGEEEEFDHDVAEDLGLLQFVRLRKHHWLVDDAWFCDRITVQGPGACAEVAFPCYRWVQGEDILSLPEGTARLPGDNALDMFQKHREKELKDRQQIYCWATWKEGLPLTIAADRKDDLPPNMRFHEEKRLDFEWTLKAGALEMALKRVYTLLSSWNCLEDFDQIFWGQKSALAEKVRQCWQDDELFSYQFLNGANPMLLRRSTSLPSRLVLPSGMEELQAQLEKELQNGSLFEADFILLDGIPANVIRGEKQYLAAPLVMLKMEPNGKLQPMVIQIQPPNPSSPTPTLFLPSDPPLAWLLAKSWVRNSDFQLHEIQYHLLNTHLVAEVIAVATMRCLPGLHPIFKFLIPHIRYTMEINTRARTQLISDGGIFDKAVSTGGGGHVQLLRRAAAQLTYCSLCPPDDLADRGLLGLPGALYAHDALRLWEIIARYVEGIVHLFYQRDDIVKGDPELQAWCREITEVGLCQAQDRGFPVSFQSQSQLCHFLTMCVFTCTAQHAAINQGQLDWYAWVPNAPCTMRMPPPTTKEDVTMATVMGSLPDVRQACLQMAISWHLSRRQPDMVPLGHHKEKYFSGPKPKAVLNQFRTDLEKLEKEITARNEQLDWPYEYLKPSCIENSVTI
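Purified human 12hLO at 150 nM in 25 mM Hepes, 0.01% Triton X-100, pH 7.0, preincubated 15 min at room temperature with compound. Reaction started with 40 uM arachidonic acid, 30 min at room temperature. Hydroperoxide measured by Fe-xylenol orange, 573/405 nm absorbance ratio.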
A-T KAP1 phos = candidate therapy for ataxia-telangiectasia. F2112 A-T fibroblasts, KAP-1 phosphorylation AlphaLISA; neocarzinostatin DNA damage 30 min before lysis. Potency, µM (top dose mostly 57.5 µM), without a hit: top-dose activation, most hits filed as activators. hit rate 0.19% among 320,000. AID 485349; note: potency is the fitted concentration of half-maximal effect; % of control where 0% means no effect; nearly all actives have a fitted effect of over 45% in size
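ATM-like activity read as KAP-1 phosphorylation via AlphaLISA donor/acceptor antibody pairs after lysis and 6 hr at 25C. Cells were ATM-null patient fibroblasts (F2112, hTERT), dosed 60 min, then exposed to the DSB inducer NCS for 30 min.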
KCNH2 3.1 block = blocks the human KCNH2 3.1 channel isoform; U2OS KCNH2 3.1, thallium flux FluxOr; active compounds read low; activity change, % (tested at about 1.8 µM); hit rate 0.95% among 340,000;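 active = maximum activity change below -70%; inconclusive = maximum activity change from -70% to -50%; inactive = maximum activity change above -50%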;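 note: thallium influx rate constant from kinetic fluorescence after stimulation buffer; % is set by controls: 0 for no effect and ±100 for the full control effect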
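Channel expression came from 3.1 mutant virus (1.77 x 10^8 /mL) applied to suspended U2OS cells for 4 h. Flux was tracked with FluxOr dye plus Red40 quencher, and kinetic rate constants normalized to controls.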
KCNH2 WT inh = blocks the wildtype human KCNH2 potassium channel. Q12809. U2OS, BacMam KCNH2, thallium flux FluxOr; active compounds read low. activity change, % at 1.84 µM. hit rate 0.37% among 340,000. AID 720551;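 active = maximum activity change below -70%; inconclusive = maximum activity change between -70% and -50%; inactive = maximum activity change above -50%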; note: % is set by controls: 0 for no effect and ±100 for the full control effect
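U2OS cells transduced with wild-type KCNH2 virus are loaded with FluxOr dye for 45 min, and thallium flux is measured in kinetic reads before and after stimulation buffer. Rate constants are normalized to DMSO controls.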
* = called active by the depositor; ? = inconclusive; · = no result given; ! = repeats disagree; [ ] = another dose, or the depositor's remark. A selection: hits, their analogues and other compounds. The true share with any hit is near 1.8%. Unless noted, calls come from the whole dose curve; as a rule, active = well fitted curve in the direction sought with a large enough effect; inconclusive = small, poorly fitted or top-dose-only effect, or another doubt; inactive = no such curve, though single readings can be large; an effect the other way counts as inactive or inconclusive.

SMILES	ALOX12 inh	A-T KAP1 phos	KCNH2 3.1 block	KCNH2 WT inh
COc1ccc(Br)cc1C[N+]1(C)CCCCC1	16µM*	·	·	·
O=C(NCc1ccco1)c1cnn2c1NC(c1ccc(Br)cc1)CC2C(F)(F)F (centres undefined)	0%	1%	0	-71*
N#Cc1ccc(/C=N/Nc2ccc(F)cc2)cc1	16µM*	·	·	·
COc1ccc(CCNC(=O)Cn2c(=O)n(CC3CCCO3)c(=O)c3cc(OC)c(OC)cc32)cc1OC (centres undefined)	-7%	1%	-141*	29
Cc1ccc(NS(=O)(=O)c2ccc(NC(=O)CSc3ccc(Cl)cc3)cc2)c(C)c1	32µM*	1%	0	-9
O=C(O)c1cccc(/C=N/O)c1O	2%	·	·	·
CS(=O)(=O)c1cnc(NCc2ncc[nH]2)nc1C1CCCNC1 (centres undefined)	114%	·	·	·
Cc1cccc(/C=N\N=C\c2cccc(C)c2)c1	13%	0%	-15	-3
NC(N)=NCc1ccc(CN2CCCC2)cc1	45µM*	·	·	·
CCCOc1ccc(NC(=O)Cc2cccc3ccccc23)c2cccnc12	-28%	·	·	·
Cc1ccc(NC(=S)NC(C)CCc2ccccc2)cc1C (centres undefined)	?	7%	-7	-13
CSc1ccc(CNC23CC4CC(CC(O)(C4)C2)C3)cc1	-23%	·	·	·
CCCCCCCC/C=C\CCCCCCCC(=O)NCc1ccc(O)c(OC)c1	0%	·	·	·
O=C(NC(=S)Nc1cc(Cl)ccc1N1CCOCC1)c1ccc(-c2cccc(Cl)c2)o1	-13%	-1%	-9	22
Cn1c(CCN2CCN(c3ccccn3)CC2)nc2cc(NC(=O)COc3ccc(Cl)cc3)ccc21	-14%	-4%	-74*	-17
CCN(CC)CCOC(=O)c1ccc([N+](=O)[O-])cc1	6%	35µM*	-13	-3
CSCCC(NC(=O)c1ccc(Cl)cc1)C(=O)OCC(=O)Nc1ccc(C#N)cc1 (centres undefined)	32µM*	-3%	?	-3
CC(=O)/C=N/Nc1ccccc1	-4%	-5%	6	-2
COc1ccccc1N1CCN(CCNC(=O)Nc2cccc(C)c2C)CC1	-1%	-5%	-35	-124*
CCNC(=O)N1CCCC(c2noc(COc3ccccc3F)n2)C1 (centres undefined)	43%	·	·	·
CSc1nc(N2CCN(Cc3ccc4c(c3)OCO4)CC2)c2ccccc2n1	·	9%	-73*	-1
O=C(OCc1cn([C@@H]2C[C@H](c3ccc(Cl)cc3)N(C(=O)C3CCCCC3)C[C@H]2O)nn1)c1ccccc1	-20%	·	-21	13
O=C(O)c1cccc(N/N=C/c2ccc(F)c(F)c2)c1	?	1%	6	2
Cc1cccc(C(=O)NC(=S)NNC(=O)COc2c(C)cccc2C)c1	25µM*	5%	-2	1
c1ccc(Cc2nn3c(C4COc5ccccc5O4)nnc3s2)cc1 (centres undefined)	-5%	2%	11	2
SMILES	ALOX12 inh	A-T KAP1 phos	KCNH2 3.1 block	KCNH2 WT inh
CCCc1cc(=O)[nH]c(SCC(=O)N2N=C(c3ccc(Cl)cc3)CC2c2ccco2)n1 (centres undefined)	?	1%	18	2
N#Cc1ccc(N2CCC(C(=O)Nc3nccs3)CC2)nc1	41%	·	·	·
Cc1ccc(C)c(C(=O)N2CCC3(CC2)NC(=O)N(c2cccc(F)c2)N3)c1	2.2µM*	·	·	·
COc1ccc([C@H]2[C@@H](C#N)[C@H](C#N)N3CCCN23)cc1	0%	9%	-98*	1
CN(Cc1ccccc1)S(=O)(=O)c1ccc(Cl)c(C(=O)Nc2cccc3cccnc23)c1	-9%	·	·	·
O=C1CSC(c2cccs2)N1c1ccccc1 (centres undefined)	-1%	4%	10	-4
CC(C)(C)c1cc(N)c(O)c(Cl)c1	18µM*	·	·	·
CCN(CC1CCOCC1)C(=O)c1cccnc1SC/C=C/c1ccccc1	61%	·	·	·
COc1ccc(NCc2cc(=O)oc3cc(NC(C)=O)ccc23)cc1	6%	2.5µM*	0	-6
Cc1ccc(Nc2nc(N)nc(CN3CCN(c4ccccc4)CC3)n2)cc1Cl	-15%	4%	-75*	13
CCN(Cc1ccccc1)c1ccc(/C=N/NC(=S)NC(C)C)cc1	45µM*	2%	-15	-2
O=C(O)C1CC=CCC1C(=O)Nc1ccccc1C(F)(F)F (centres undefined)	66%	·	·	·
Cc1ccn(-c2cc(O)c(-n3ccc(C)n3)cc2O)n1	2.8µM*	-2%	3	3
O=C(N/N=C1\C(=O)c2cccc3cccc1c23)c1ccc(O)cc1	0%	-3%	-4	-4
CCOC(=O)C1=C(O)/C(=C/c2cn(CC(=O)N3CCCC3)c3ccccc23)SC1=Nc1ccccc1	·	-3%	-13	-102*
O=C(NC(=S)NCc1ccco1)c1ccccc1	-13%	-2%	42	0
Clc1ncccc1-c1nnn(-c2ccccc2Br)n1	-18%	-5%	13	1
CCn1nccc1C(=O)N1CCC2(CC1)NC(=O)N(c1ccccc1)N2	5.6µM*	·	·	·
Nc1nonc1-n1nnc(C(=O)N/N=C/c2ccc(OCc3ccccc3F)cc2)c1CN1CCCCC1	3%	8%	-100*	2
Cc1ccc(C(=O)N2CCC3(CC2)N(C)C(=O)CS3(=O)=O)c(C)c1	40%	·	·	·
COc1ccc(C(=O)/C(=C/O)N=Nc2ccc(F)cc2)cc1	11µM*	-10%	-3	-11
Cc1c2c(nc3ccccc13)CCSC2	4.5µM*	·	·	·
CC(=O)Nc1ccc(NC(=O)C2CC(=O)Nc3cc(F)ccc32)cc1 (centres undefined)	-3%	·	·	·
CCCCCCN1C2=NCCCN2c2ccccc21	-6%	9%	-80*	4
O=C(/C=C/c1ccc(-c2ccc(Cl)cc2Cl)o1)c1ccccc1	1.6µM*	·	·	·
SMILES	ALOX12 inh	A-T KAP1 phos	KCNH2 3.1 block	KCNH2 WT inh
CC(NC(=O)CCc1ncc(-c2c(F)cccc2F)o1)c1ccco1 (centres undefined)	15%	·	·	·
CCOc1ccc(C(=O)Nc2ccccc2N2CCN(C(=O)c3ccccc3)CC2)cc1	0%	·	·	·
Cc1ccc(C(=O)NC2(O)C(=O)c3ccccc3C2=O)cc1C	20µM*	24%	4	7
CCn1c(C(=O)NC2CCC(C)CC2)cc2sccc21 (centres undefined)	7%	11%	-2	-233*
CC(C)(C)c1ccc(OCCNCc2ccccc2)cc1	?	3%	1	40
COc1ccccc1NC(=S)NC(=O)/C=C/c1ccco1	40µM*	-4%	-4	5
Cc1cccc(-n2c(=O)c3c(cc(C)n3C)n(CC(=O)Nc3c(C)cccc3C)c2=O)c1	71µM*	·	·	·
CC(OC(=O)c1ccc(CS(C)(=O)=O)cc1)c1ccc(F)cc1F (centres undefined)	0%	·	·	·
Cc1ccc(-c2nc3cnccn3c2Nc2c(C)cccc2C)o1	?	16µM*	-12	-7
N#CC1=C(SCc2ccc(Cl)cc2)NC(=O)C(C#N)C12CCCC2 (centres undefined)	-10%	·	·	·
